Consider 14 compounds from PubChem BioAssay.

Structures are written as SMILES. Calls of active or inactive are those of the source.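 Rule for the calls, unless noted: active = fluorescence slope higher than the sample average by over 3 SD (cut at about -0.22 in these data, passing the limit was not always enough); inactive = the rest.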

The nature of assay [1]: inhibitors of TNFa-induced NFkB p65 translocation, primary screen, imaging, HUVEC, MLSMR starter and 10KST1 sets (AID 438;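 active = inhibition above 20% together with a positive visual image hit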;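 note: compound added about 3h40 before a 20 min TNFalpha stimulation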;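 for inhibition: signal is the nuclear over cytoplasmic p65 intensity ratio per well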). As to conditions: HUVEC TNFa-induced p65 nuclear translocation; cell count: measured here: nuclei count (cytotoxicity indicator), at 2.08 µM; inhibition: at 2 µM, stronger effect = higher value, 0% TNFa-plus-vehicle, 100% no-TNFa wells.
A short description of assay [2]: reduction of polyQ htt aggregates in cells – imaging, exon1htt(103Q)mCFP cells, high-content imaging, primary screen (AID 483;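 active = visual image review flags a hit and inhibition of aggregation exceeds 20%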;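 note: compound exposure lasted 3 days before fixation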;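 for nuclei count: percent of the per-plate median nuclei count of sample wells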). Conditions: exon1htt(103Q)mCFP cell line, aggregate imaging, at 2 µM; inhibition of aggregation: stronger effect = higher value; nuclei count: measured here: cell count, toxicity.
Assay [3] is described as follows: endothelial E-selectin expression blockers – imaging, HUVEC, immunofluorescence, MLSMR starter and 10KST1 sets, primary screen (AID 487;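 active = visually confirmed hit in the image check and inhibition above 20%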;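 for inhibition: signal is fraction of cell area covered by stained E-selectin grains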;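 for nuclei count: 100% = median nuclei count of all wells on the same plate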). As to conditions: HUVEC TNFalpha-induced E-selectin immunofluorescence imaging, at 2 µM; inhibition: stronger effect = higher value; nuclei count: measured here: cell number, toxicity.
Assay [4] has as its target Voltage-gated potassium channel subunit beta-2 (Rattus norvegicus) (UniProt P62483). Briefly: inhibitors of rat Kvbeta2 reductase activity – biochemical, NADPH fluorescence, primary screen (AID 622).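 Note: slope of raw intensity against log time taken from 70 to 1610 s.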 As to conditions: recombinant KvBeta, 4-cyanobenzaldehyde reduction, at 10 µM, stronger effect = higher value.
For assay [5] the target is unchanged. Briefly: enhancers of rat Kvbeta2 NADPH turnover – biochemical, NADPH fluorescence, primary screen (AID 623;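 active = NADPH fluorescence slope more negative than the mean of all samples by about 3 SD, 99.7% confidence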;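 note: fluorescence intensity change per second fitted from 20 to 320 s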). Conditions: Recombinant KvBeta, NADPH fluorescence decrease slope, 10 min; at 10 µM; stronger effect = lower value.
Assay [6] concerns the target Alpha-2C adrenergic receptor (Homo sapiens) (UniProt P18825). Briefly: compounds altering alpha2C-coupled GIRK flux – cell-based, HEK293 alpha2C/GIRK1/2, thallium flux, primary screen (AID 624;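 active = fluorescence slope after compound addition differing from the mean of all screened samples at 99.7% confidence, in either direction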;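 note: slope of fluorescence ratio to pre-addition baseline per second over 15 to 24 s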). Conditions: thallium flux BTC fluorescence, at 10 µM, actives lie on both sides.
Assay [7] can be described thus: blockers of RIG-like receptor reporter activation – cell-based, Sendai virus stimulus, luciferase, 10K MLSCN set, TLR/RLR signaling modifier project, primary screen (AID 602276;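 active = inhibition at or above 50% at 10 µM; inactive = inhibition below 50%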;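 note: firefly luciferase from ISG56 promoter only with Renilla not read in this screen; 0% = Sendai virus plus DMSO and 100% = medium plus DMSO without virus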). Conditions: HEK293 RL24 IRF3 luciferase reporter, at 10 µM, stronger effect = higher value.
The nature of assay [8]: TLR3 IRF3 reporter activation blockers – cell-based, poly I:C stimulus, luciferase, 10K MLSCN set, primary screen (AID 602277;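 active = inhibition of the reporter signal at or above 50%; inactive = inhibition below 50%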). As to conditions: HEK293-TLR3 RL24 IRF3 luciferase reporter, at 10 µM, stronger effect = higher value.

Sequence of Voltage-gated potassium channel subunit beta-2 (Rattus norvegicus) (P62483 whole entry, looked up): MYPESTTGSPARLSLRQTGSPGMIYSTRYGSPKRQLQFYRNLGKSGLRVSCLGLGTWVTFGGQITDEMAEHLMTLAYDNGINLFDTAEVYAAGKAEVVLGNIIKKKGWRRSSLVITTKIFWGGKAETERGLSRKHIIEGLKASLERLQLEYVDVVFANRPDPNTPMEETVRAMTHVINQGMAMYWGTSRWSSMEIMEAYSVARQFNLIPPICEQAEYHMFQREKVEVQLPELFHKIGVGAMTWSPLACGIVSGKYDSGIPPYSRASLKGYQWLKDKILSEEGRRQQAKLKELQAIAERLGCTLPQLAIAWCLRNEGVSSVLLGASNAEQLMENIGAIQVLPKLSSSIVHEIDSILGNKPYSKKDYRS
Sequence of Alpha-2C adrenergic receptor (Homo sapiens) (P18825 whole entry, looked up): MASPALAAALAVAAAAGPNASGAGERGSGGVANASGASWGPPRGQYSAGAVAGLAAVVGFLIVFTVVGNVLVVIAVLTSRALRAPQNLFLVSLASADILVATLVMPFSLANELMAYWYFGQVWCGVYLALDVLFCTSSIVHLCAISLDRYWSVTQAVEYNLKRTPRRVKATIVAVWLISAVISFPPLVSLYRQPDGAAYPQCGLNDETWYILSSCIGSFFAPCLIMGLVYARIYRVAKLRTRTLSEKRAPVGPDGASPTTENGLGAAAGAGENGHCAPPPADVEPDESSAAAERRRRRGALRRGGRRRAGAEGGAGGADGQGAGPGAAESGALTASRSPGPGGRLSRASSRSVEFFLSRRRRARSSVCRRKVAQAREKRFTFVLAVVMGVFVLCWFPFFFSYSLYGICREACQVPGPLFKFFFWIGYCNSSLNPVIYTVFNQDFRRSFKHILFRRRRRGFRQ

For the compound `O=C(Nc1cccc(O)c1)c1ccccc1`, the cell count in assay [1] turned out to be 474. For the same compound, the inhibition in assay [1] is 18.5% (inactive); in assay [3], -32.9% (inactive); in assay [7] it was -19.1% (inactive); in assay [8], -29.4% (inactive). In addition, the inhibition of aggregation in assay [2] was 6% (inactive). For the same compound, the nuclei count worked out at 98.6% in assay [2] and 102% in assay [3]. In addition, in assay [4], the fluorescence slope is -0.521 (inactive). For the same compound, in assay [5], the NADPH fluorescence slope is 5e-06 (inactive). The slope in assay [6] is 0.00606 (inactive).

With `Cc1ccc(-c2noc(CCC(=O)NCC3CCN(Cc4cccc(C)c4)CC3)n2)cc1`, the cell count in assay [1] was 400. Also, the inhibition is 1.5% (inactive) in assay [1], 17% (inactive) in assay [3], 25.8% (inactive) in assay [7] and 28.9% (inactive) in assay [8]. Further, in assay [2], the inhibition of aggregation was 7.8% (inactive). Also, the values for the nuclei count in assay [2] and in assay [3] were 88.4% and 89.5%, respectively. In assay [4], the fluorescence slope is -0.401 (inactive). For the same compound, in assay [5], the NADPH fluorescence slope was -4.7e-05 (inactive). Also, the slope in assay [6] is 0.0033 (inactive).

Regarding `COCCCN(Cc1ccccn1)S(=O)(=O)Cc1ccccc1`, the cell count in assay [1] was 510. For the same compound, the inhibition is -9.9% (inactive) in assay [1], 10% (inactive) in assay [3], 3.22% (inactive) in assay [7] and 15.9% (inactive) in assay [8]. Further, the inhibition of aggregation in assay [2] was 4.7% (inactive). Moreover, the nuclei count in assay [2] was found to be 97.4%; in assay [3] it was 102%. For the same compound, in assay [4], the fluorescence slope was -0.517 (inactive). In assay [5], the NADPH fluorescence slope was 8e-06 (inactive). Moreover, the slope in assay [6] was 0.00578 (inactive).

Consider `Cc1ccc(S(=O)(=O)N(CC(=O)NCc2ccco2)Cc2ccccc2F)cc1`, for which the cell count in assay [1] came to 308. The inhibition in assay [1] is 2.4% (inactive); in assay [3] it was -3.2% (inactive); in assay [7], 8.9% (inactive); in assay [8] it was 11.9% (inactive). Also, the inhibition of aggregation in assay [2] is 14% (inactive). The results for the nuclei count in assay [2] and in assay [3] were 92.3% and 103%, respectively. In assay [4], the fluorescence slope is -0.524 (inactive). The NADPH fluorescence slope in assay [5] was 1.7e-06 (inactive). Also, in assay [6], the slope is 0.00527 (inactive).

As for `CCOC(=O)c1ccc2[nH]c3c(c2c1)CN(C)CC3`, the cell count in assay [1] turned out to be 686. Also, the inhibition was -1.3% (inactive) in assay [1], -29.4% (inactive) in assay [3], 5.79% (inactive) in assay [7] and 21.3% (inactive) in assay [8]. The inhibition of aggregation in assay [2] was 28.7% (inactive). Besides, the nuclei count in assay [2] amounted to 73.1%; in assay [3], 114%. Moreover, in assay [4], the fluorescence slope is -0.543 (inactive). Further, the NADPH fluorescence slope in assay [5] is -5.6e-05 (inactive). The slope in assay [6] was 0.00602 (inactive).

On to `COc1ccc(OC)c(S(=O)(=O)NCCC2=CCCCC2)c1`, for which, in assay [1], the cell count was 677. In addition, the inhibition in assay [1] was -3.6% (inactive); in assay [3], 16.5% (inactive); in assay [7], -1.71% (inactive); in assay [8], 24.3% (inactive). Further, in assay [2], the inhibition of aggregation is -18.8% (inactive). The figures for the nuclei count in assay [2] and in assay [3] were 91.5% and 95%, respectively. For the same compound, in assay [4], the fluorescence slope is -0.486 (inactive). Moreover, the NADPH fluorescence slope in assay [5] was -4.4e-05 (inactive). The slope in assay [6] was 0.00446 (inactive).

With `CCN1C(=O)CC(N2CCC(Nc3ccc(F)cc3)CC2)C1=O` (centres undefined), in assay [1], the cell count came to 559. Further, the inhibition in assay [1] is -9.7% (inactive); in assay [3], -72% (inactive); in assay [7], -4.21% (inactive); in assay [8], -6.01% (inactive). The inhibition of aggregation in assay [2] is 6.4% (inactive). Also, the figures for the nuclei count in assay [2] and in assay [3] were 57.1% and 94.1%, respectively. The fluorescence slope in assay [4] was -0.541 (inactive). The NADPH fluorescence slope in assay [5] is 6.8e-06 (inactive). For the same compound, the slope in assay [6] was 0.00599 (inactive).

As to `N/C(=N/O)c1nc(N2CCCC2)nc(N(c2ccccc2)c2ccccc2)n1`, the cell count in assay [1] was 371. Moreover, the inhibition in assay [1] was 0.4% (inactive); in assay [3], -300% (inactive); in assay [7], 13.2% (inactive); in assay [8] it was 40.9% (inactive). In addition, the inhibition of aggregation in assay [2] is -18.1% (inactive). Further, the nuclei count was found to be 90.7% in assay [2] and 104% in assay [3]. For the same compound, the fluorescence slope in assay [4] is -0.593 (inactive). Further, the NADPH fluorescence slope in assay [5] was -3.2e-05 (inactive). Moreover, the slope in assay [6] is 0.00592 (inactive).

Take `O=C(CN1CCN(Cc2ccc3c(c2)OCO3)CC1)Nc1ccc2c(c1)OCCO2`: the cell count in assay [1] turned out to be 248. In addition, the inhibition is -3% (inactive) in assay [1], -19.1% (inactive) in assay [3], 0.946% (inactive) in assay [7] and 17.2% (inactive) in assay [8]. Also, in assay [2], the inhibition of aggregation is 2.7% (inactive). Further, the nuclei count in assay [2] came out at 75.7%; in assay [3] it was 85.5%. Further, in assay [4], the fluorescence slope was -0.583 (inactive). Besides, the NADPH fluorescence slope in assay [5] is -4.2e-05 (inactive). Moreover, in assay [6], the slope is 0.00576 (inactive).

For `c1ccc(CNc2ncnc3ccccc23)cc1`, the cell count in assay [1] was 537. Further, the inhibition in assay [1] was -12.4% (inactive); in assay [3] it was -32.1% (inactive); in assay [7], -14.3% (inactive); in assay [8], -78% (inactive). Besides, the inhibition of aggregation in assay [2] was -8.7% (inactive). The values for the nuclei count in assay [2] and in assay [3] were 70.8% and 107%, respectively. Besides, in assay [4], the fluorescence slope was -0.408 (inactive). Besides, the NADPH fluorescence slope in assay [5] is -4.8e-05 (inactive). Also, in assay [6], the slope was 0.00588 (inactive).

Turning to `COC(=O)CSC1=C(C#N)C(c2ccc(F)cc2)CC(=O)N1` (centres undefined), the cell count in assay [1] stood at 591. Besides, the inhibition in assay [1] is 2.5% (inactive); in assay [3] it was 0.6% (inactive); in assay [7] it was 10.2% (inactive); in assay [8], 19.4% (inactive). Moreover, in assay [2], the inhibition of aggregation is -6.5% (inactive). For the same compound, the nuclei count was 91.8% in assay [2] and 91% in assay [3]. Besides, the fluorescence slope in assay [4] is -0.542 (inactive). Besides, the NADPH fluorescence slope in assay [5] is -3.8e-05 (inactive). Also, in assay [6], the slope is 0.00754 (inactive).

For `COc1ccc(C2C3=C(CCCC3=O)Nc3nc(SCc4ccccc4)nn32)cc1OC` (centres undefined), the cell count in assay [1] was 665. The inhibition in assay [1] was -12.9% (inactive); in assay [3], 32.2% (inactive); in assay [7] it was 6.77% (inactive); in assay [8], 14.4% (inactive). Moreover, the inhibition of aggregation in assay [2] is 9.2% (inactive). In addition, the nuclei count in assay [2] was 91.2%; in assay [3] it was 105%. In addition, in assay [4], the fluorescence slope was -0.335 (inactive). Moreover, the NADPH fluorescence slope in assay [5] is -6.9e-05 (inactive). The slope in assay [6] was 0.00626 (inactive).

For the compound `C=Cn1nc(C)c2ccccc2c1=O`, the cell count in assay [1] came to 655. Moreover, the inhibition in assay [1] is -2.6% (inactive); in assay [3] it was -27.2% (inactive); in assay [7], 3.73% (inactive); in assay [8], 1.18% (inactive). In addition, the inhibition of aggregation in assay [2] was 16.4% (inactive). Further, the nuclei count in assay [2] stood at 114%; in assay [3], 137%. Also, the fluorescence slope in assay [4] is -0.344 (inactive). Moreover, in assay [5], the NADPH fluorescence slope was -2.7e-05 (inactive). In assay [6], the slope was 0.00755 (inactive).

On to `COC(=O)c1ccc(NC(=O)CN2CCCC2)cc1`, for which the cell count in assay [1] was determined as 612. Moreover, the inhibition in assay [1] was -11.4% (inactive); in assay [3], 51.6% (inactive); in assay [7], 9.14% (inactive); in assay [8], 7.68% (inactive). The inhibition of aggregation in assay [2] was 13.1% (inactive). Further, the nuclei count in assay [2] worked out at 107%; in assay [3], 141%. The fluorescence slope in assay [4] was -0.514 (inactive). In assay [5], the NADPH fluorescence slope was -6.2e-05 (inactive). Besides, the slope in assay [6] was 0.00467 (inactive).
